These results are taken from PubChem BioAssay (NCATS).

Molecules are shown by their SMILES. Records with an inconclusive call do not appear. A call without a number means that no potency is given here. The source made the active and inactive calls. The call rests on the fitted dose curve; in most records, active means well fitted inhibition curve with a large enough effect; inconclusive means small, poorly fitted or top-dose-only effect; inactive means no such curve, though single readings can be large or run the other way.

For test [1], the system named is Zika virus NS2B-NS3 protease (unlinked complex). Description: Primary screen GU Rhodamine qHTS for Zika virus inhibitors: Unlinked NS2B-NS3 protease assay (AID 1347159). Further: nearly all actives have a fitted effect of over 60% in size. The procedure, abridged: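 Percent inhibition came from the 15-min rise in Rhodamine110 fluorescence (1.5 microM substrate, ~15% conversion), normalized to no-inhibitor and no-enzyme wells and Hill-fitted. Unlinked protease, 25 nM, pH 8.0 Tris buffer; compounds up to 114 microM, 15-min preincubation.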
(Quantitative high-throughput screening tests each substance at several concentrations.)

The subject of test [2] is Zika virus NS2B-NS3 protease (linked construct). The test is described as follows: Primary screen NINDS Rhodamine qHTS for Zika virus inhibitors (AID 1347160). Further: nearly all actives have a fitted effect of over 55% in size. The procedure, abridged:
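Rhodamine110-peptide cleavage (1.5 µM substrate) by 25 nM linked NS2B-NS3 enzyme at pH 8.0 (Tris, Tween 20), after 15 min RT preincubation with compounds; 15-min fluorescence change normalized to controls and Hill-fitted.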

Regarding `COc1cccc(OC)c1-c1ccc(C[C@H](NC(=O)c2c(Cl)cccc2Cl)C(=O)O)cc1`, the Potency result in test [1] and in test [2] was “inactive” throughout.

Consider `CC12CC(O)C(O)C=C1c1cc(O)cc(O)c1C(=O)O2` (configuration not stated), for which the Potency entry in test [1] and in test [2] was “inactive” throughout.

Turning to `CNc1nc(Nc2cn(C(C)(C)C#N)nc2C)ncc1C(F)(F)F`, the Potency entry in test [1] and in test [2] was “inactive” in each case.

`CCOC(=O)c1ccc(NC2CCCCC2)c(N)c1`: the Potency result in test [1] and in test [2] was “inactive” throughout.

For `C/C=C1/CC2C(=O)Nc3cc(O)c(OC)cc3C(=O)N2C1` (configuration not stated), the Potency result in test [1] and in test [2] was “inactive” throughout.

As for `C/C=C1/C[N+](C)([O-])C2Cc3c([nH]c4ccccc34)C(=O)CC1C2C(=O)OC` (configuration not stated), the Potency result in test [1] and in test [2] was “inactive” each time.

For the compound `Cc1cc(C(=O)N2Cc3cnn(C)c3Nc3ccccc32)ccc1CNC(=O)N1CCN(Cc2cc(O)cc(O)c2)CC1`, the Potency result in test [1] and in test [2] was “inactive” each time.

Regarding `COC(=O)c1ccc(OC)cc1O[C@@H]1O[C@H](CO[C@@H]2OC[C@@H](O)[C@H](O)[C@H]2O)[C@@H](O)[C@H](O)[C@H]1O`, the Potency result in test [1] and in test [2] was “inactive” each time.

For the compound `C/C=C1/[C@H](O[C@@H]2O[C@H](CO)[C@@H](O)[C@H](O)[C@H]2O)OC=C2C(=O)O[C@@H]3C[C@@H](C(C)CO)[C@H](COC(=O)C[C@H]21)[C@H]3C` (some centres not stated), the Potency entry in test [1] and in test [2] was “inactive” throughout.

As for `C[C@H]1[C@@H](O)[C@H](O)C2[C@]3(C)C([C@@H](O)[C@H]4OC(=O)[C@@H]1[C@@]24C)[C@](C)(O)C=C[C@H]3O[C@@H]1O[C@H](CO)[C@@H](O)[C@H](O)[C@H]1O` (some centres not stated), the Potency entry in test [1] and in test [2] was “inactive” each time.

For `C[C@@H]1CCC2C(C)(C)[C@H](O)[C@H](O)C[C@]2(C)[C@@]12Cc1c(O)cc3c(c1O2)CN(CCCC(=O)O)C3=O` (some centres not stated), the Potency entry in test [1] and in test [2] was “inactive” in each case.
